HP1b chromo inh: HTS for Inhibitors of HP1-beta Chromodomain Interactions with Methylated Histone Tails | AlphaScreen HP1-beta / biotin-H3K9me3 peptide binding | Potency, µM (doses to about 114 µM), for the others: at the highest dose activity change, negative = inhibition, hits mostly inhibitors | actives 0.56% (n = 390,000); also: nearly all actives have a fitted effect of over 70% in size
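HP1-beta protein (50 nM final) preincubated 30 min at room temperature with biotinylated H3(1-18)K9me3 peptide (50 nM) in PBS pH 7.4, 0.01% Tween-20, then compound added for 30 min. AlphaScreen streptavidin donor/nickel chelate acceptor beads (10 ug/mL final), 30 min dark, luminescence read.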
G9a inh: qHTS Assay for Inhibitors of Histone Lysine Methyltransferase G9a; Potency, µM (top dose mostly 102 µM), for the others: at the highest dose activity, negative = inhibition, usual class: inhibitors; G9a H3K9 monomethylation, AlphaScreen, 2 h; Histone-lysine N-methyltransferase EHMT2 (Homo sapiens), Q96KQ7; actives 8.8% (n = 350,000); also: % is scaled to controls: 0 for no effect and ±100 for the full control effect; nearly all actives have a fitted effect of over 75% in size
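Methyltransferase reactions run at room temperature for 2 h (20 nM enzyme, 500 nM biotin-H3K9 peptide, 20 uM SAM) after a 15 min compound preincubation; product detected by AlphaScreen beads and anti-H3K9me1 antibody.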
BAZ2B block: qHTS Assay for Inhibitors of BAZ2B; Bromodomain adjacent to zinc finger domain protein 2B (Homo sapiens), Q9UIF8; AlphaScreen BAZ2B-H3K14Ac peptide displacement; Potency, µM (series often up to 114 µM), inactives show at the highest dose activity change, negative = inhibition, most hits filed as inhibitors; actives 4.4% (n = 360,000); also: % is scaled to controls: 0 for no effect and ±100 for the full control effect; nearly all actives have a fitted effect of over 60% in size
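Complex of BAZ2B and biotin-H3K14Ac (50 nM apiece) forms over 30 min at RT, then faces library compounds up to 110 uM for another 30 min; AlphaScreen beads added, 20 min dark incubation, luminescence read.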
GLS inh: qHTS for Inhibitors of Glutaminase (GLS); Glutaminase kidney isoform, mitochondrial (Homo sapiens), O94925; GLS enzymatic activity, qHTS titration; Potency, µM (series often up to 45.5 µM), inactives show top-dose activity change, negative = inhibition, hits mostly inhibitors; actives 0.21% (n = 410,000); AID 624170, 2012; also: % is scaled to controls: 0 for no effect and ±100 for the full control effect
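Enzyme dispensed in phosphate buffer (45 mM, pH 8.2, 0.02% Tween-20), compounds pinned in, then 1 mM L-glutamine solution and the glutamate oxidase–HRP–Amplex Red mix added; fluorescence read immediately and again after 30 min at room temperature.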
JMJD2A Tudor inh: qHTS Assay for Inhibitors of JMJD2A-Tudor Domain; Lysine-specific demethylase 4A (Homo sapiens), O75164; AlphaScreen JMJD2A-Tudor / H3K4me3 peptide binding; Potency, µM (top dose mostly 114 µM), for the others: at the top dose activity change, negative = inhibition, most hits filed as inhibitors; actives 4.4% (n = 390,000); also: % is scaled to controls: 0 for no effect and ±100 for the full control effect; nearly all actives have a fitted effect of over 50% in size
Target sequence (O75164 whole entry, looked up, the tested form may be a part): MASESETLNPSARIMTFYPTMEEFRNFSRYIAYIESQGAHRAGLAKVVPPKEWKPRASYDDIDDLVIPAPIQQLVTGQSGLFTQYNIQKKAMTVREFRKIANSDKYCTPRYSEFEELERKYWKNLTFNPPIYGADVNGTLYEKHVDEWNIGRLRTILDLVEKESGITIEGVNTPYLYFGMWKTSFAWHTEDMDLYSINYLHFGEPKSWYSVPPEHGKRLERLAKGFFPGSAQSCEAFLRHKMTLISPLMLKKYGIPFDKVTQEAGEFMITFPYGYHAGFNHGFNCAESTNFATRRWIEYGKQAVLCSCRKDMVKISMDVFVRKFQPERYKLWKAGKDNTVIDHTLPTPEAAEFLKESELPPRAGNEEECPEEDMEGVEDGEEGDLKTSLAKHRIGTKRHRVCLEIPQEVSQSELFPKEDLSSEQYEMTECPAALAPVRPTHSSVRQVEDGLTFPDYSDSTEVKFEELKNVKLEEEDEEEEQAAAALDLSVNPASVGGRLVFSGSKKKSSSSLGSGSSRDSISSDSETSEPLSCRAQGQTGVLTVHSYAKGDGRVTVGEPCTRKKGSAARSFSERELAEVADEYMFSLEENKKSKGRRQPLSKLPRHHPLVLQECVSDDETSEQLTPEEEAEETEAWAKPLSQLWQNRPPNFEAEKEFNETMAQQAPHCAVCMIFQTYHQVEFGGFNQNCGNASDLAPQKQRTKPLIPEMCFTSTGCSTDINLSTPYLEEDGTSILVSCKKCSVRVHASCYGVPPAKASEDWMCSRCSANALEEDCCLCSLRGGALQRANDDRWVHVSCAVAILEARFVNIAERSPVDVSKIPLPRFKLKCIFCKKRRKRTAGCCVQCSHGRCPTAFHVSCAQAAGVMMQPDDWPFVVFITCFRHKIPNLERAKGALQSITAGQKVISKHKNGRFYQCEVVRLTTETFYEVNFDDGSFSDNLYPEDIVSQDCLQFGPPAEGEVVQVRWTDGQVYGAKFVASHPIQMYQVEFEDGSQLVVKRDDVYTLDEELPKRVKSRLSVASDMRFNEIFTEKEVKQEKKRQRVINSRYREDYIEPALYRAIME
* hit, by the source's call; ! = a repeat was not active; [ ] = remark or other dose. Compounds with a hit are over-represented: about 10% of the library has one in this group of screens. Calls follow the shape of the dose curve; as a rule, active = well fitted curve in the direction sought with a large enough effect; inconclusive = small, poorly fitted or top-dose-only effect, or another doubt; inactive = no such curve, though single readings can be large; an effect the other way counts as inactive or inconclusive. Potency is read from the fitted curve at half-maximal effect.

Results for O=c1c(O)c(-c2cccs2)oc2ccccc12 ?
HP1b chromo inh: 27.5%; G9a inh: 17.8µM*; BAZ2B block: 8.7%; GLS inh: 18.4%; JMJD2A Tudor inh: -6.7%

What do the screens show for `C[C@H]1[C@H](C)CC[C@]2(C)CC[C@]3(C)C(=CC(=O)C4[C@@]5(C)CC[C@H](O)C(C)(C)C5CC[C@]43C)[C@H]12` (stereo not given in full)?
HP1b chromo inh: 18.2%; G9a inh: 25.0%[2.33 µM]; BAZ2B block: -7.3%; GLS inh: -9.0%; JMJD2A Tudor inh: -23.2%

What do the screens show for `Cc1cc(CNC(=O)CC2C(=O)NCCN2Cc2ccc(-c3ccccc3)cc2)nn1C` (stereo not given)?
HP1b chromo inh: 38.8%; G9a inh: -23.2%; BAZ2B block: -37.5%; GLS inh: 7.7%; JMJD2A Tudor inh: -13.3%

Results for Cc1ccc(S(=O)(=O)Nc2cccc3ccc[n+](C)c23)cc1 ?
JMJD2A Tudor inh: 50.1µM*

What do the screens show for `O=C(Nc1nnc(C(F)(F)F)s1)c1ccc(Br)s1`?
HP1b chromo inh: 7.5%; G9a inh: 50.1µM*; BAZ2B block: -12.5%; GLS inh: -19.5%; JMJD2A Tudor inh: -35.8%

Results for CC(C(=O)NC1CCCC1)N(C(=O)Cn1nnc(-c2ccc(F)cc2)n1)c1ccccc1F (stereo not given) ?
HP1b chromo inh: 5.9%; G9a inh: -1.3%; BAZ2B block: 7.9%; GLS inh: -0.6%; JMJD2A Tudor inh: -7.4%

Results for CCNC(=S)Nn1cnc2ccccc21 ?
HP1b chromo inh: 62.0%; G9a inh: inconclusive; BAZ2B block: -14.4%; GLS inh: -1.8%; JMJD2A Tudor inh: -20.5%

Results for NC(=O)Nn1c(CCC(=O)O)ccc1-c1ccc(F)cc1 ?
HP1b chromo inh: 30.6%; G9a inh: -48.8%; BAZ2B block: -33.8%; GLS inh: 9.7%; JMJD2A Tudor inh: -11.5%

How did CN1C(=O)c2c(sc3c2CCCC3)NC1c1ccccc1O (stereo not given) do in these assays?
G9a inh: inconclusive; BAZ2B block: -28.1%

Results for CCOC(=O)c1c(C)[nH]c(C(=O)OCc2ccccc2)c1C ?
HP1b chromo inh: 21.0%; G9a inh: 17.5%; BAZ2B block: -30.7%; GLS inh: -6.4%; JMJD2A Tudor inh: -9.5%

Results for Cc1sc(NC(=O)CCCC(=O)O)c(C(N)=O)c1-c1ccccc1 ?
HP1b chromo inh: -33.1%; G9a inh: 25.1µM*; BAZ2B block: 0.0%; GLS inh: 3.0%; JMJD2A Tudor inh: -22.9%

Results for O=C1c2cccnc2C(Nc2ccc(Br)cc2Br)N1Cc1cccs1 (stereo not given) ?
G9a inh: -23.8%; BAZ2B block: -24.2%

Results for Cc1ccc(S(=O)(=O)N/N=C2/CC(c3ccccc3)Oc3ccccc32)cc1[N+](=O)[O-] (stereo not given) ?
HP1b chromo inh: -12.1%; G9a inh: 39.8µM*; BAZ2B block: inconclusive; GLS inh: 23.2%; JMJD2A Tudor inh: -30.2%

How did Cc1ccc(S(=O)(=O)Nc2c(NC3CCCCC3)c3ccccc3oc2=O)cc1C do in these assays?
HP1b chromo inh: 12.9%[57 µM]; BAZ2B block: -0.2%; GLS inh: 44.9%; JMJD2A Tudor inh: -12.8%

How did Cc1ccc(-c2nnc(SCC(=O)N/N=C/c3ccccc3C(=O)O)n2-c2ccccc2)cc1 do in these assays?
G9a inh: -31.1%; BAZ2B block: -1.9%

Results for CC(C)c1ccc(/C=C(\NC(=O)c2ccccc2)C(=O)NCCCn2ccnc2)cc1 ?
HP1b chromo inh: 27.8%; G9a inh: -9.1%; BAZ2B block: inconclusive; GLS inh: 5.3%; JMJD2A Tudor inh: 19.1%

What do the screens show for `COc1ccccc1/C=C/C=N/N1CCN(Cc2ccc(Cl)cc2)CC1`?
HP1b chromo inh: 39.8µM*; G9a inh: inconclusive; BAZ2B block: 31.6µM*; GLS inh: 12.5%; JMJD2A Tudor inh: 44.7µM*

What do the screens show for `Cc1ccc(S(=O)(=O)NNc2ccccc2)c(C)c1`?
HP1b chromo inh: -58.4%; G9a inh: 1µM*; BAZ2B block: 56.2µM*; GLS inh: -28.4%; JMJD2A Tudor inh: 5.01µM*

Results for Cc1ccccc1N(CC(=O)N/N=C/c1cc(C)n(-c2ccccc2C)c1C)S(C)(=O)=O ?
HP1b chromo inh: -3.0%; G9a inh: 10µM*; BAZ2B block: inconclusive; GLS inh: 3.6%; JMJD2A Tudor inh: inconclusive

Results for COCCNc1cc(N2CCN(C3CCCCC3)CC2)c2noc3c2c1C(=O)c1ccccc1-3 ?
HP1b chromo inh: inconclusive; G9a inh: inconclusive; BAZ2B block: inconclusive; GLS inh: inconclusive; JMJD2A Tudor inh: 50.1µM*

What do the screens show for `Cc1cc(C)c2c(N)c(C(=O)N3CCc4ccccc4C3)sc2n1`?
HP1b chromo inh: 99.1%; G9a inh: 70.8µM*; BAZ2B block: -15.3%; GLS inh: 3.1%; JMJD2A Tudor inh: 1.4%

How did COc1cccc(CNc2nc3nc(C)c(Cl)c(=O)n3[nH]2)c1 do in these assays?
HP1b chromo inh: 84.1%; BAZ2B block: -7.6%; GLS inh: -2.4%; JMJD2A Tudor inh: 8.3%

Results for CCOc1cc(CNc2cccc3[nH]c(C)nc23)ccc1OC ?
HP1b chromo inh: 11.4%; G9a inh: 50.1µM*; BAZ2B block: inconclusive; GLS inh: 12.4%; JMJD2A Tudor inh: inconclusive

Results for COc1ccc(-n2ncc3c(=O)n(CC(=O)N4c5ccccc5CC4C)cnc32)cc1 (stereo not given) ?
HP1b chromo inh: 29.6%; G9a inh: 15.9%[59 µM]; BAZ2B block: 0.4%; GLS inh: 4.6%; JMJD2A Tudor inh: -11.5%

What do the screens show for `Cc1nnc(NC(=O)COc2ccc3c(C)cc(=O)oc3c2)s1`?
HP1b chromo inh: 6.0%; G9a inh: 8.91µM*; BAZ2B block: inconclusive; GLS inh: 18.3%; JMJD2A Tudor inh: -21.9%

How did CCC(=O)NC(/C=C/c1ccccc1)c1cc([N+](=O)[O-])c2cccnc2c1O (stereo not given) do in these assays?
G9a inh: 3.16µM*; BAZ2B block: 4.47µM*

What do the screens show for `OC(CNCc1ccccn1)c1ccccc1` (stereo not given)?
HP1b chromo inh: 60.0%; G9a inh: inconclusive; BAZ2B block: 22.4µM*; GLS inh: 0.2%; JMJD2A Tudor inh: -7.4%[57.1 µM]

Results for CCN(CC)C(=O)C1=C(C)N(CCCN2CCCC2=O)C(=O)C(CC(=O)NCC2CCCCC2)C1 (stereo not given) ?
GLS inh: -9.9%

Source: PubChem
